# HPGD block – qHTS Assay for Inhibitors of HPGD (15-Hydroxyprostaglandin Dehydrogenase); 15-hydroxyprostaglandin dehydrogenase [NAD(+)] (Homo sapiens), P15428; purified HPGD, NADH fluorescence kinetic, PGE2 substrate; Potency, µM, inactives show at the highest dose activity change, negative = inhibition, hits mostly inhibitors; hit rate 4.3% among 150,000; AID 894, 2007
# Target sequence (P15428 whole entry, looked up): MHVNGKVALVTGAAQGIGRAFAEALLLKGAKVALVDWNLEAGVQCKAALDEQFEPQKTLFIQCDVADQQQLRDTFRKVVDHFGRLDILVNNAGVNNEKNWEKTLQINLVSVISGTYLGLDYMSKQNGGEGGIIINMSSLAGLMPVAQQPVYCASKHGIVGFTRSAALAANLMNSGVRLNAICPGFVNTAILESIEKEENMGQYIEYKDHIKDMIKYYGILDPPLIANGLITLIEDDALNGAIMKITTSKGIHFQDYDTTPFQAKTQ
#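 20 nM HPGD preincubated 15 min at room temperature with compound in 50 mM Tris-HCl pH 8, 0.01% Tween 20. Started with 1 mM NAD+ and 30 uM prostaglandin E2; NADH fluorescence (360/450 nm) read 5 times over 30-s intervals, last minus first.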
# Tau ThT inhib – qHTS for Inhibitors of Tau Fibril Formation, Thioflavin T Binding | recombinant tau K18 P301L, heparin-induced fibrillization, ThT fluorescence | Potency, µM (highest dose often 57.4 µM), inactives show top-dose activity, negative = inhibition, actives largely listed as inhibitors | hit rate 2.1% among 270,000 | AID 1460, 2008; active = well fitted curve in the direction sought with a large enough effect; inconclusive = small, poorly fitted or top-dose-only effect, or another doubt; inactive = no such curve, though single readings can be large; an effect the other way counts as inactive or inconclusive; note: nearly all actives have a fitted effect of over 55% in size
# Target sequence (P10636 561-689 P618L limits assumed): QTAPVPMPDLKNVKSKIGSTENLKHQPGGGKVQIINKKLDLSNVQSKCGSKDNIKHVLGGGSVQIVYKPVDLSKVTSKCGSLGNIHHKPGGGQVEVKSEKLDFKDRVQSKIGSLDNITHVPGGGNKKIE
#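 K18 P301L tau (15 uM + 0.24 uM Alexa 594-tagged), heparin 20 uM, NaOAc pH 7, 6 h 37 C; ThT 30 uM, 1 h RT, ex 450/em 510 nm.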
# KDM4E inh – qHTS Assay for Inhibitors of Human Jumonji Domain Containing 2E (JMJD2E) | Lysine-specific demethylase 4E (Homo sapiens), B2RXH2 | JMJD2E catalytic domain, FDH-coupled NADH fluorescence (FDH is formaldehyde dehydrogenase) | Potency, µM (top dose mostly 57.1 µM), for the others: at the highest dose activity change, negative = inhibition, hits mostly inhibitors | hit rate 1.6% among 230,000 | AID 2147, 2009;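 note: 0% = wells with enzyme and -100% = buffer wells without enzyme; nearly all actives have a fitted effect of over 50% in size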
# Target sequence (B2RXH2 1-337 limits assumed): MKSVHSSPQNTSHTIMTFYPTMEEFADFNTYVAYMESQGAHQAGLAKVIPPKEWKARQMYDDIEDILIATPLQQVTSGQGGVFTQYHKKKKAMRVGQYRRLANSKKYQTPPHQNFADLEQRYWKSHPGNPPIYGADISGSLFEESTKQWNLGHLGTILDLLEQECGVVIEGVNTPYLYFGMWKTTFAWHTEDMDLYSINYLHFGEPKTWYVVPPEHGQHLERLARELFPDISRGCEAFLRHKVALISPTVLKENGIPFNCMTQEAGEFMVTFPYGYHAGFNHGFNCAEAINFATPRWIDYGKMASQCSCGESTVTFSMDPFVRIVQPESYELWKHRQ
# ALDH1A1 block – qHTS Assay for Inhibitors of Aldehyde Dehydrogenase 1 (ALDH1A1). hit rate 7.3% among 220,000. AID 1030, 2008. Potency, µM (highest dose often 75.3 µM), for the others: at the top dose activity, negative = inhibition, usual class: inhibitors. Aldehyde dehydrogenase 1A1 (Homo sapiens), P00352. Purified ALDH1A1, NADH fluorescence, propionaldehyde substrate;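 note: plate controls were no enzyme wells and a reference inhibitor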
# Tau fluor counter – Counterscreen qHTS for Inhibitors of Tau Fibril Formation, Fluorescence Polarization; hit rate 0.93% among 280,000; tau K18 P301L (four-repeat tau fragment) Alexa594 fluorescence, heparin fibrillization; Potency, µM (highest dose often 57.7 µM), for inactives: at the top dose activity change, negative = decrease; active = well fitted curve in the direction sought with a large enough effect; inconclusive = small, poorly fitted or top-dose-only effect, or another doubt; inactive = no such curve, though single readings can be large; an effect the other way counts as inactive or inconclusive; note: nearly all actives have a fitted effect of over 55% in size
#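 Human K18 P301L tau (15 uM unlabeled plus 0.24 uM Alexa 594-labeled, final) in 100 mM sodium acetate pH 7 was mixed with compound and 20 uM heparin and incubated 6 hr at 37 C.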
# Tau FP inhib – qHTS for Inhibitors of Tau Fibril Formation, Fluorescence Polarization; AID 1468, 2008; Potency, µM (doses to about 57.7 µM), inactives show at the highest dose activity, negative = inhibition, most hits filed as inhibitors; K18 P301L tau heparin fibrillization, Alexa594 FP, 6 h; hit rate 0.39% among 280,000; Microtubule-associated protein tau (Homo sapiens), P10636; active = well fitted curve in the direction sought with a large enough effect; inconclusive = small, poorly fitted or top-dose-only effect, or another doubt; inactive = no such curve, though single readings can be large; an effect the other way counts as inactive or inconclusive; note: nearly all actives have a fitted effect of over 55% in size
#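 Recombinant K18 P301L […], labeled with Alexa 594 at 0.24 uM over 15 uM unlabeled; heparin inducer 20 uM final; 37 C, 6 hr; FP endpoint.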
# * = called active by the depositor; ? = inconclusive; nt = not tested or not shown; [ ] = remark or other dose. The list is not random: actives were taken first. Their share in the collection is about 9.9%. Unless noted, calls come from the whole dose curve; as a rule, active = well fitted inhibition curve with a large enough effect (not every such curve was filed as active); inconclusive = small, poorly fitted or top-dose-only effect, or another doubt; inactive = no such curve, though single readings can be large or run the other way. Unless noted, % is set by controls: 0 for no effect and ±100 for the full control effect; potency is the fitted concentration of half-maximal effect.
SMILES,HPGD block,Tau ThT inhib,KDM4E inh,ALDH1A1 block,Tau fluor counter,Tau FP inhib
COC(=O)Nc1ccc(S(=O)(=O)N2CCCCCC2)cc1,-18.6%,4.0%,7.3%,1.7%,1.6%,8.6%
O=C(CSc1ccc2c(c1)OCCO2)NC(=O)Cc1ccccc1,-7.7%,-0.7%,15.5%,8.4%,-1.6%,8.3%
O=C(NCc1cccs1)c1ccc(N2CCCC2=O)cc1,20µM*,-6.8%,5.1%,1.7%,-3.0%,-6.0%
COc1ccc(O)c(-c2c(-c3ccc(Cl)cc3)n[nH]c2C)c1,?,-13.5%,-5.1%,-1.4%,-28.4%,-5.1%
Cc1cccc(-n2ccnc2CN2CCC(CO)(Cc3ccccc3)CC2)c1,nt,nt,-1.6%,nt,8.1%,3.6%
CC12CCC(C(=O)NCCCN3CCOCC3)(C(Br)C1=O)C2(C)C (stereo unspecified),nt,-3.3%,1.6%,nt,-3.8%,-4.5%
Cc1ccc2nc(-c3ccc(NS(=O)(=O)c4ccc(F)c(F)c4)cc3)sc2c1,?,?,5.7%,?,10µM*[quencher],?
COC(=O)c1ccc(Nc2nc(-c3ccc(C)cc3)nc3ccccc23)cc1,nt,-16.7%,nt,nt,?,3.55µM*
O=C(CN1C(=O)c2cccc3cccc1c23)NCc1cccnc1,-15.6%,-15.7%,-10.6%,8.5%,-10.9%,-0.3%
CN(c1cccc(NS(=O)(=O)c2cccs2)c1)S(C)(=O)=O,-7.9%,-2.4%,-4.7%,20µM*,-2.7%,-1.4%
Cc1cc(N2CCN(C)CC2)nc2ccc(NC(=S)NCc3cccs3)cc12,nt,?,?,-6.0%,?,6.8%
CCn1c(O)c(N=Nc2ccc3ccccc3n2)c2ccccc21,nt,3.98µM*,-1.8%,nt,-18.3%,2.1%
COc1ccccc1N(C1=NCCCS1)S(=O)(=O)c1ccc(C(C)(C)C)cc1,nt,-4.6%,-6.1%,0.224µM*,-3.1%,3.2%
CCn1c(SCC(=O)Nc2ccc(C)cc2)nnc1-c1ccc(O)cc1,-11.1%,-6.1%,1.6%,-6.7%,-0.9%,9.9%
COc1ccc(NCc2cc3cc(OC)ccc3[nH]c2=O)cc1,-17.3%,7.94µM*,?,8.91µM*,-24.9%,-4.4%
CS(=O)(=O)N1CCC2(CCCN(Cc3cc(C(F)(F)F)cc(C(F)(F)F)c3)C2)CC1,-12.7%,nt,nt,-11.5%,nt,nt
CCCCc1ccc(NC(=O)COc2cccc3c(=O)n(C)ccc23)cc1,nt,-16.3%,nt,nt,-15.1%,-13.9%
CC(C)C1C(=O)NC(=S)N1S(=O)(=O)c1ccc(C(C)(C)C)cc1 (stereo unspecified),-15.1%,-6.0%,-5.2%,11.2µM*,-13.1%,-2.5%
C=CCOc1c(CNc2ccc3[nH]c(=O)[nH]c3c2)cccc1OC,nt,-2.3%,20µM*,-2.1%,5.6%,-5.2%[2.34 µM]
COc1cc(-c2nn3c(-c4ccco4)nnc3s2)cc(OC)c1OC,-14.8%,-5.0%,-4.6%,11.2%,1.1%,-0.1%
CNC(=S)NNc1nncc2ccccc12,nt,-5.7%,-14.1%,?,-0.7%,1.7%
COc1ccc(-c2cc(C(F)(F)F)nc(SCC(=O)Nc3ccc4c(c3)OCO4)n2)cc1,-8.2%,2.3%,7.3%,15.2%,-24.2%,-4.6%
Cc1nn(-c2ccccc2)c(Cl)c1/C=N/NC(=O)CNC(=O)c1ccccc1Cl,-11.2%,-16.8%,0.3%,7.08µM*,-16.1%,8.4%
Cc1ccc(N2C(=O)CC(N3CCc4ccccc43)C2=O)cc1Cl (stereo unspecified),nt,-6.9%,-1.4%,1.7%,-9.2%,-2.8%
COc1ccc(N(C(=O)Cc2cccs2)C2C=CS(=O)(=O)C2)cc1 (stereo unspecified),nt,-16.7%,0.3%,28.2µM*,-13.9%,4.6%
SMILES,HPGD block,Tau ThT inhib,KDM4E inh,ALDH1A1 block,Tau fluor counter,Tau FP inhib
O=C(CSc1n[nH]c(-c2ccccc2O)n1)N1CCCc2ccccc21,10µM*,-9.3%,-27.8%,1.5%,-25.5%,-6.9%
Cc1ccc(-c2cc(-c3cccs3)[nH]n2)c(O)c1,-10.6%,-10.4%,-3.5%,10.6%,?,?
O=C(CN1C(=O)CC(c2ccccc2)Sc2ccccc21)Nc1cccc(Cl)c1 (stereo unspecified),nt,-1.3%,nt,nt,-24.5%,?
CC(C)CCN1C(=O)c2ccc(-c3nc4ccccc4c(=O)o3)cc2C1=O,?,-2.4%,-7.2%,7.08µM*,-0.8%,5.0%
COC(=O)/C=C/c1ccc(C(=O)NCC(=O)N[C@@H](CCC(=O)OC)C(=O)N[C@@H](CC(C)C)C(N)=O)cc1,nt,0.7%,nt,?,0.3%,-0.7%
COc1ccccc1C(=O)C1Nc2ccccc2-c2nnc(SC)nc2O1 (stereo unspecified),-15.2%,?,-0.3%,22.4µM*,-14.9%,-2.7%
CCn1nc(C)c2c(-c3ccccc3)cc(=O)n(C(C)C(=O)NCCc3ccc(Cl)cc3)c21 (stereo unspecified),nt,?,nt,nt,-10.7%,-2.9%
O=C(OCC(=O)N1CCc2ccccc21)C1=COCCO1,-12.2%,2.6%,6.2%,14.1µM*,-0.6%,4.6%
CCN(CC)S(=O)(=O)c1ccc(N2CCCC2)c(C(=O)OCC(=O)Nc2cc(C)on2)c1,nt,nt,0.5%,nt,-4.5%,-4.6%
CC(Sc1ccc(S(=O)(=O)N2CCOCC2)cc1[N+](=O)[O-])C(=O)O (stereo unspecified),-17.3%,-7.6%,-14.2%,?,0.5%,-4.7%
O=C1C=C(O)C(n2cncn2)C(c2ccc3c(c2)OCO3)C1 (stereo unspecified),nt,?,-7.5%,?,-3.4%,-0.6%
COc1ccc(-c2oc(NC(=O)CSc3ncn[nH]3)c(C#N)c2-c2ccc(OC)cc2)cc1,-12.9%,?,-2.5%,-9.1%,14.1µM*[quencher],0.4%
O=C(NC1CCCCC1)C(c1ccco1)N(CCc1ccccc1)C(=O)C(F)(F)F (stereo unspecified),-1.9%,-1.3%,-0.6%,31.6µM*,-14.0%,-4.0%
CCN(CC)C(=O)C(=O)c1cccn1-c1ccccc1C#N,-13.4%,-4.9%,3.7%,0.4%,-6.5%,-1.8%
COc1cccc(/C=N/NC(=O)C(=O)N/N=C/c2cccc(OC)c2O)c1O,nt,?,?,11.3%,2.1%,-7.0%
CCN(C(=O)CSc1nc2cc(Cl)ccc2c(=O)n1Cc1ccco1)C1CCS(=O)(=O)C1 (stereo unspecified),nt,-8.3%,-26.9%,17.8µM*,-7.7%,2.4%

# Assay outcomes from PubChem.
